Test results as given in PubChem BioAssay.
Unmarked numbers belong to inactive results. Active and inactive are the calls of the source.

Assay: budding yeast growth changes without added modifier – OD600, strain BY4716, 24 h, basal condition, primary screen (AID 1173)
Settings: S. cerevisiae BY4716 growth, OD600, 24 h; higher = more signal, called active from +8 up or from −8 down

SMILES | z-score
COC(=O)[C@@]1(Cc2ccc(F)cc2)[C@H]2c3cc(C(=O)N(C)C)n(CCc4ccc(O)c(O)c4)c3C[C@H]2CN1C(=O)c1ccccc1 | 0.634
CCOC(=O)C1=CC[C@@H](c2ccc(OC)cc2)N(S(=O)(=O)c2ccc(C)cc2)[C@H]1c1ccc(C)cc1 | 1.31
[N-]=[N+]=NCc1ccccc1[C@@H]1OC(c2ccc(OCCCO)cc2)=N[C@]1(Cc1ccccc1N=[N+]=[N-])C(=O)O | -3.6
COC(=O)[C@@]1(Cc2ccccc2)[C@H]2c3cc(C(=O)N(C)C)n(CCSC(=N)N)c3C[C@H]2CN1C(=O)c1ccccc1 | 1.36
Cc1ccc(S[C@]2(C(=O)NC(C)C)CC(=O)N(C3CCCCC3)[C@@H]2c2ccc(CO)cc2I)cc1 | 0.27
COC(=O)C(CC#Cc1ccc2c(c1)[C@]1(C(=O)N2)[C@H](C(=O)N2CCc3cc(OC)c(OC)cc3C2)[C@H]2C(=O)O[C@H](c3ccccc3)[C@H](c3ccccc3)N2[C@@H]1c1ccccc1OCCO)C(=O)OC | 1.79
C=CC[C@@]12N=C(c3ccc(OCCCO)cc3)O[C@@H]1c1ccccc1N(CCC)C2=O | -2.22
CCC(CC)C(O)C1C=CC2C(=O)N(c3ccccc3)C(=O)C2N1Nc1ccccc1F (stereo unspecified) | 0.153
C=C(COC)/C(=C/C[C@H](OC(C)=O)c1ccccc1OCCO)c1cc(C(=O)OC)ccc1OC | -1.14
CN(C)CCCC[C@@H]1NC(=O)[C@@H]2C[C@H](C(=O)NCCCCCN)[C@H](c3cccc(OCCO)c3)N2C1=O | -0.985
COC(=O)C[C@H]1O[C@@]2(C[C@@H]1[Si](C)(C)C)C(=O)N(C)c1ccccc12 | -3.71
NC(=O)N1C(=O)C2C(C1=O)C1C=C(CCCO)C2C(C2CC2)N1Cc1sc2ccccc2c1Cl (stereo unspecified) | -6.04
CCOC(=O)C1=CCC(c2cc3ccccc3[nH]2)N(CCN2CC(C(=O)OCC)=CCC2c2cc3ccccc3[nH]2)C1 (stereo unspecified) | 0.897
COCC(=C=CC[C@H](O)c1ccccc1OCCO)C[C@H](O)COCc1ccccc1 | -2.91
COc1ccc([Si](C)(C)[C@@H]2[C@@H](CC(=O)N3CCC[C@H]3CO)O[C@]3(C(=O)N(Cc4ccc(N5CCOC5=O)cc4)c4ccccc43)[C@H]2C)cc1 | -0.793
C=C(CCCC)C(=O)CC[C@H](OC(=O)c1ccccc1-c1ccccc1C(=O)O)c1ccc(OCCO)cc1 | -1.6
COC(=O)[C@@]1(Cc2ccc(F)cc2)[C@H]2c3cc(C(=O)N4CCCC4)n(Cc4ccccn4)c3C[C@H]2CN1C(=O)c1ccccc1 | 1.32
O=C1NC(=O)C2C1C=CC(C(O)c1ccc([N+](=O)[O-])cc1)N2Nc1ccccn1 (stereo unspecified) | 0.579

SMILES | z-score
CCCC#C[Si](O[C@H](CC)c1cn(Cc2ccccc2)nn1)(C(C)C)C(C)C | -14.2 (active)
COCCCNC(=O)[C@@]1(CCC(=O)OC(C)(C)C)COC(c2ccc(OCCCO)cc2)=N1 | -0.579
C=C(CCCC)/C(=C/C[C@H](OC(C)=O)c1cccc(OCCO)c1)c1cnc2ccccc2c1 | 1.13
CN(C)C(=O)[C@]1(Cc2ccccc2)N=C(c2ccc(OCCCO)cc2)O[C@@H]1c1ccccc1CN=[N+]=[N-] | -1.3
Cc1ccc(S[C@]2(C(=O)NCc3ccccc3)CC(=O)N(Cc3ccccc3C(F)(F)F)[C@@H]2c2ccc(CO)cc2)cc1 | -0.359
CCCN1C(=O)[C@]2(CCC(=O)OC(C)(C)C)N=C(c3ccc(OCCCO)cc3)O[C@@H]2c2ccccc21 | -0.836
C[N+](C)(C)CCCC[C@@H]1NC(=O)[C@H]2C[C@@H](C(=O)NCCCCCNC(=O)CS)[C@@H](c3cccc(OCCO)c3)N2C1=O | -0.307
CO[C@H]1O[C@H](CO)[C@@H](OC(=O)Nc2ccccc2-c2ccccc2)[C@H](OC(=O)Nc2ccccc2)[C@H]1OC(=O)Nc1ccccc1 | 0.788
CC(C)=C1C(=O)C(c2ccccc2)=C2CN3C(=O)N(CCc4ccccc4)C(=O)[C@]3(C)[C@H]21 | -0.0416
C[C@]1(C(=O)O)c2ccccc2C(=O)N(Cc2cc(F)cc(C(F)(F)F)c2)[C@H]1c1ccc(CO)cc1 | -1.43
CN(C)CCCNC(=O)[C@@]1(Cc2ccccc2I)c2ccccc2C(=O)N(C2CCCCC2)[C@H]1c1ccc(CO)cc1 | -8.03 (active)
C#CCN1[C@@H](Cc2ccccc2)C(=O)O[C@H](Cc2ccccc2)[C@@H]1/C=C/C1CC1 | -0.236
CCCc1cc2c(n1CCc1ccc(Cl)cc1)C(C)C1CN(C(=O)c3ccccc3)C(C)(C(=O)OC)C21 (stereo unspecified) | 0.736
CN1C(=O)[C@@H]2[C@@H](CC(COc3ccccc3)=C3[C@@H](CCc4ccccc4)OB(O)C[C@@H]32)C1=O | -1.87
CC(C)(C)OC(=O)CC[C@]1(C(=O)NCC(O)CO)N=C(c2ccc(OCCCO)cc2)O[C@H]1c1ccccc1N=[N+]=[N-] (stereo partly specified) | -0.66
COc1ccc([Si](C)(C)[C@H]2[C@H](CC(=O)N3CCC[C@H]3CO)O[C@@]3(C(=O)N(Cc4ccc(N5CCCCC5=O)cc4)c4ccccc43)[C@@H]2C)cc1 | -0.0356
C=CCOC(=O)[C@H]1[C@@H]2C(=O)O[C@@H](c3ccccc3)[C@@H](c3ccccc3)N2[C@@H](c2ccc(OCCOC(=O)[C@@H]3C[C@@H]4C(=O)N[C@@H](CCCC[N+](C)(C)C)C(=O)N4[C@@H]3c3ccc(O)cc3)cc2)[C@]12C(=O)Nc1ccc(I)cc12 | 0.118
O=C(NCc1ccc(F)cc1)[C@H]1C[C@H]2C(=O)N3CCC[C@H]3C(=O)N2[C@H]1c1ccc(O)cc1 | -0.542
